Among all 220,000 compounds or so, about 530 (0.24%) were called active. This is one part of a sample in which actives are shown more often than they occur. Rule as the data show it: active = inhibition above about 13%; inconclusive = no clear call, values can overlap the other calls; inactive = below that. Results with a measured potency or affinity are listed apart.
biological target: Bifunctional protein GlmU (Mycobacterium tuberculosis (strain ATCC 25618 / H37Rv)) (UniProt P9WMN3); assay: inhibition of mycobacterial GlmU enzyme – biochemical, glucosamine-1-phosphate acetyltransferase (AID 1376);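 also: 0% = complete reaction with vehicle and 100% = reaction without substrate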; settings: M. tuberculosis GlmU acetyltransferase enzyme assay; active compounds read high;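 tested at 30 µM in the primary screen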
Sequence (P9WMN3 whole entry, looked up): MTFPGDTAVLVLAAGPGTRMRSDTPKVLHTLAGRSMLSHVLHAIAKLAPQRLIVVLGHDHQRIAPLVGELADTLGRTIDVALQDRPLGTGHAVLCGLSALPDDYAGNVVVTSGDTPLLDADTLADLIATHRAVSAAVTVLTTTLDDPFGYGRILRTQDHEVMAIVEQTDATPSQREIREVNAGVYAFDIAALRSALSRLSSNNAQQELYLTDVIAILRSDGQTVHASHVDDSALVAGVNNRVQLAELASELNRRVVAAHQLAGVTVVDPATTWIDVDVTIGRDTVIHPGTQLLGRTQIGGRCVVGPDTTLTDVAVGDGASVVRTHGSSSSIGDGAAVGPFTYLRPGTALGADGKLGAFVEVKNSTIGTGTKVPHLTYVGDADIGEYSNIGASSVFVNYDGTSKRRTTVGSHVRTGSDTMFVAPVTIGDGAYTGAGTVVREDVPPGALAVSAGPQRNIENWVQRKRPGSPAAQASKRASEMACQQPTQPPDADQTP

**Q.** With `Cn1c(SCC(=O)N/N=C/C=C/c2ccco2)nc2ccccc21` as the molecule, how does the inhibition read?
**A.** The inhibition was 13% (active).

**Q.** `CCOC(=O)c1[nH]c2ccccc2c1NC(=O)c1ccc2c(c1)OCO2` was tested. Which inhibition did it give?
**A.** Its inhibition is -1.52% (inactive).

**Q.** For `CSc1ncccc1C(=O)OCC(=O)NC1CCS(=O)(=O)C1` (stereo not drawn), which inhibition is on record?
**A.** Its inhibition is 3.34% (inactive).

**Q.** Which inhibition does the source give for `CC(/C=C/c1ccccc1)=N\NC(=O)c1ccncc1` here?
**A.** Its inhibition is 2.68% (inactive).

**Q.** `COc1ccc(N2C(=O)C(Cl)=C(Nc3ccccc3OC)C2=O)cc1` was tested. Which inhibition did it give?
**A.** The inhibition was 3.86% (inactive).

**Q.** With `Cc1ccc(NC(=O)Cn2sc3nc(C)cc(C)c3c2=O)c(Cl)c1` as the molecule, how does the inhibition read?
**A.** Its inhibition is 2.26% (inactive).

**Q.** `Cc1cc(C(=O)CN2C(=O)C(=O)N(C3CCCC3)C2=O)c(C)n1-c1ccc(F)cc1` was tested. Which inhibition did it give?
**A.** Its inhibition is 7.31% (inactive).

**Q.** `c1ccc(CSc2nnc(-c3ccco3)n2Cc2ccco2)cc1` was tested. Which inhibition did it give?
**A.** The inhibition was 13% (active).

**Q.** How did the inhibition turn out when `COc1cc(-c2ccc(Nc3ccccc3C(=O)O)c(OC)c2)ccc1Nc1ccccc1C(=O)O` was run?
**A.** The inhibition was 27.4% (active).

**Q.** How did the inhibition turn out when `O=C(O)CN1C(=O)/C(=C/c2ccc(SCc3ccccc3)o2)SC1=S` was run?
**A.** Its inhibition is 18.9% (inactive).

**Q.** With `CCc1ccccc1Nc1nc(N)nc(COC(=O)c2cccn2C)n1` as the molecule, how does the inhibition read?
**A.** Its inhibition is 13.1% (active).

**Q.** Which inhibition does the source give for `COc1ccc(S(=O)(=O)NCC2CCCN(C(=O)CNC(C)=O)C2)cc1` (stereo not drawn) here?
**A.** Its inhibition is -0.35% (inactive).

**Q.** With `O=C(O)CNC(=O)C(Cc1ccccc1)NC(=O)OCc1ccccc1` (stereo not drawn) as the molecule, how does the inhibition read?
**A.** The inhibition was 2.74% (inactive).

**Q.** Which inhibition does the source give for `O=C(O)c1cc(-c2ccc(/C=N/Nc3ccc(Cl)cc3)o2)ccc1Cl` here?
**A.** Its inhibition is -0.42% (inactive).

**Q.** For `O=C(/C=C/c1ccc(O)c(O)c1)OCCc1ccccc1`, which inhibition is on record?
**A.** Its inhibition is -2.12% (inactive).

**Q.** For `O=C(O)c1cccc2c1NC(C(=O)O)C1CC(Sc3ccccc3[N+](=O)[O-])C(Cl)C21` (stereo not drawn), which inhibition is on record?
**A.** Its inhibition is 30.8% (active).

**Q.** Which inhibition does the source give for `CCOc1ccccc1NC=C1C(=O)OC2(CCCCC2)OC1=O` here?
**A.** The inhibition was -1.31% (inactive).

**Q.** `CCOc1ccc(Br)cc1S(=O)(=O)N1CCCC1` was tested. Which inhibition did it give?
**A.** Its inhibition is -3.03% (inactive).

**Q.** Which inhibition does the source give for `Cc1cc(/C=C2\C(=O)NC(=O)N(c3ccc(F)cc3)C2=O)c(C)n1-c1cccc(C(=O)O)c1` here?
**A.** The inhibition was 2.99% (inactive).

**Q.** For `CCCNC(=O)c1nnsc1Sc1ccc(Cl)cc1`, which inhibition is on record?
**A.** The inhibition was 1.02% (inactive).

**Q.** How did the inhibition turn out when `O=S(=O)(NCc1ccc(F)cc1)c1ccc2c(c1)OCCO2` was run?
**A.** The inhibition was 4.82% (inactive).

**Q.** With `CCOC(=O)N1CCN(C(=O)CN(c2ccc(OCc3ccccc3)cc2)S(C)(=O)=O)CC1` as the molecule, how does the inhibition read?
**A.** The inhibition was 4.38% (inactive).

**Q.** For `Cc1ccc(-n2c(SCC(=O)NC3CCS(=O)(=O)C3)nc3ccccc3c2=O)cc1` (stereo not drawn), which inhibition is on record?
**A.** The inhibition was -6.07% (inactive).

**Q.** `CC(C)COc1ccc(C2NC(=O)NC2=O)cc1` (stereo not drawn) was tested. Which inhibition did it give?
**A.** Its inhibition is -0.34% (inactive).

**Q.** For `COc1cc(/C=C(\C#N)c2nc3ccccc3s2)cc([N+](=O)[O-])c1O`, which inhibition is on record?
**A.** Its inhibition is 6.33% (inactive).

**Q.** For `c1ccc(CNc2ncnc3c2ncn3C2CCCCO2)cc1` (stereo not drawn), which inhibition is on record?
**A.** The inhibition was -1.2% (inactive).

**Q.** With `CC(C)S(=O)(=O)c1nsc2nc(=O)c(/C=C3\C=Nc4ccccc43)c(N)n12` as the molecule, how does the inhibition read?
**A.** The inhibition was 14.9% (active).

**Q.** How did the inhibition turn out when `Cn1c(=NC(=O)CN2C(=O)C3CC=CCC3C2=O)sc2ccccc21` (stereo not drawn) was run?
**A.** The inhibition was -0.18% (inactive).

**Q.** Which inhibition does the source give for `CCN(CC)c1ccc(N=Nc2ncn[nH]2)cc1` here?
**A.** The inhibition was -1.86% (inactive).

**Q.** With `CCOC(=O)c1nnn(-c2nc(OC)nc(N3CCCCC3)n2)c1-c1ccccc1` as the molecule, how does the inhibition read?
**A.** Its inhibition is 1.53% (inactive).

**Q.** `COc1cc(OC)cc(C(=O)O/N=C(\N)c2ccccn2)c1` was tested. Which inhibition did it give?
**A.** The inhibition was -3.71% (inactive).

**Q.** Which inhibition does the source give for `C=CCn1c(O)c(C=NCCN2CCOCC2)c(=O)[nH]c1=S` here?
**A.** The inhibition was -1.69% (inactive).

**Q.** How did the inhibition turn out when `Cc1cccc(/C(N)=N/OC(=O)CCc2ccccc2)c1` was run?
**A.** The inhibition was 3.83% (inactive).

**Q.** With `O=C(NC(=S)NNC(=O)c1ccccc1O)c1cccnc1` as the molecule, how does the inhibition read?
**A.** The inhibition was 12.9% (active).

**Q.** Which inhibition does the source give for `CCOC(=O)c1sc(Nc2ccccc2Cl)nc1C` here?
**A.** The inhibition was 1.72% (inactive).

**Q.** How did the inhibition turn out when `CCOc1ccc(N2C(=O)c3cccnc3C2Nc2ccc(C)c(C)c2)cc1` (stereo not drawn) was run?
**A.** Its inhibition is -5.6% (inactive).

**Q.** How did the inhibition turn out when `O=C(N/N=C1/CCS(=O)(=O)c2ccc(F)cc21)c1ccccn1` was run?
**A.** Its inhibition is -0.55% (inactive).

**Q.** With `CNC(=S)N/N=C/c1ccc(-c2cccc(C(=O)O)c2)o1` as the molecule, how does the inhibition read?
**A.** The inhibition was 6.34% (inactive).

**Q.** Which inhibition does the source give for `Cc1ccc2cc(CN(CCCN3CCOCC3)C(c3nnnn3Cc3ccco3)C(C)C)c(=O)[nH]c2c1C` (stereo not drawn) here?
**A.** Its inhibition is -1.48% (inactive).

**Q.** How did the inhibition turn out when `Nc1ccc2nc3c(=O)n(C4CCCCC4)c(=O)[nH]c3nc2c1` was run?
**A.** Its inhibition is -0.52% (inactive).

**Q.** For `O=C(Nc1cccnc1)c1cc2c(ccc3ccccc32)o1`, which inhibition is on record?
**A.** Its inhibition is 7.23% (inactive).

**Q.** `Cc1c(C(=O)O)cccc1-c1ccc(/C=C2/NC(=O)N(c3ccccc3)C2=O)o1` was tested. Which inhibition did it give?
**A.** Its inhibition is -0.48% (inactive).

**Q.** Which inhibition does the source give for `O=[N+]([O-])c1ccc(O)c(/C=N/Nc2nc3ccccc3[nH]2)c1` here?
**A.** Its inhibition is 2.26% (inactive).

**Q.** With `CC(=O)c1cc(F)c(N2CCN(C(=O)COc3ccccc3F)CC2)cc1C` as the molecule, how does the inhibition read?
**A.** Its inhibition is 1.65% (inactive).

**Q.** With `S=c1[nH]nc(-c2ccncc2)n1/N=C/C=C/c1ccco1` as the molecule, how does the inhibition read?
**A.** The inhibition was 13.6% (active).

**Q.** How did the inhibition turn out when `COc1cc(N(C(=O)Cc2cccs2)C(C(=O)NC2CCCCC2)c2cccc(OC)c2OC)ccc1-n1cnnn1` (stereo not drawn) was run?
**A.** The inhibition was -6.93% (inactive).

**Q.** How did the inhibition turn out when `CC(C)CNC(CC(=O)Nc1cccc([N+](=O)[O-])c1)C(=O)O` (stereo not drawn) was run?
**A.** The inhibition was 0.89% (inactive).

**Q.** With `CN(C)c1ccc(/C=C2/C(=O)NC(=O)N(Cc3ccco3)C2=O)cc1` as the molecule, how does the inhibition read?
**A.** The inhibition was -4.04% (inactive).

**Q.** Which inhibition does the source give for `O=Cc1s/c(=N\S(=O)(=O)c2ccccc2)n(CCCCl)c1Cl` here?
**A.** The inhibition was 14% (active).

**Q.** With `COC(=O)c1sc(N2C(=O)C(=O)/C(=C(/O)c3ccc(C)cc3)C2c2ccco2)nc1C` (stereo not drawn) as the molecule, how does the inhibition read?
**A.** Its inhibition is -0.75% (inactive).

**Q.** Which inhibition does the source give for `O=C1N=c2ccccc2=C1c1sc(NS(=O)(=O)c2ccccc2)nc1O` here?
**A.** Its inhibition is 13.8% (active).

**Q.** How did the inhibition turn out when `Cc1cc(N)n(-c2ccc3ccccc3c2)n1` was run?
**A.** The inhibition was 0.94% (inactive).

**Q.** How did the inhibition turn out when `Cc1ccc(S(=O)(=O)c2cc(O)ccc2O)cc1C` was run?
**A.** The inhibition was 5.34% (inactive).

**Q.** For `COc1cc(/C=C2\SC(c3ccc(C)cc3)=NC2=O)ccc1O`, which inhibition is on record?
**A.** The inhibition was 7.11% (inactive).

**Q.** Which inhibition does the source give for `CSc1ccccc1NC(=O)Nc1cccc(Cl)c1` here?
**A.** The inhibition was 1% (inactive).

**Q.** For `O=C1/C(=C/c2ccco2)SC(=S)N1C1CCS(=O)(=O)C1` (stereo not drawn), which inhibition is on record?
**A.** Its inhibition is 5.66% (inactive).

**Q.** Which inhibition does the source give for `CC(=O)Nc1ccc(S(=O)(=O)N2CCN(c3ccccn3)CC2)cc1` here?
**A.** Its inhibition is 14% (active).

**Q.** How did the inhibition turn out when `O=C1c2ccccc2CC1(Cc1ccccc1)Cc1ccccc1` was run?
**A.** The inhibition was -4.43% (inactive).

**Q.** Which inhibition does the source give for `Oc1cccc(C(=S)N2CCCCC2)c1` here?
**A.** Its inhibition is -2.56% (inactive).

**Q.** For `Cc1ccc(C[n+]2cccc(-c3ccccc3)c2)c(C)c1`, which inhibition is on record?
**A.** Its inhibition is -2.52% (inactive).

**Q.** Which inhibition does the source give for `CCOC(=O)CC1C(=O)NCCN1C(=O)Nc1ccccc1` (stereo not drawn) here?
**A.** The inhibition was -2.01% (inactive).

**Q.** Which inhibition does the source give for `Cc1ccc(N2CCN(C(=O)Nc3cccc([N+](=O)[O-])c3)CC2C)cc1` (stereo not drawn) here?
**A.** Its inhibition is 5.55% (inactive).

**Q.** How did the inhibition turn out when `COCCCNc1nc(SCc2ccccc2)nc2sc3c(c12)CCC3` was run?
**A.** Its inhibition is 12.8% (active).

Source: PubChem BioAssay AID1376 (SRMLSC, 2008)
